# Measurements as given in PubChem BioAssay.
# For part of these data: Potency and affinity values are given separately. Activity calls are given as the source filed them.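 The calls were made as follows, unless noted: active = primary screen active and over 50% activation in each of two duplicate runs; inactive = the rest.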
# Tests used:
# [1] = test system: TRPC4 beta (transient receptor potential cation channel C4), mouse; assay: TRPC4 cation channel opening, retest – cell-based, Fluo4 calcium, HEK293 TRPC4beta/mu-opioid, duplicates, 10 µM, confirmation (AID 2426;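 active = fluorescence ratio normalized to control raised more than 50% in primary screen plus both repeat runs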); settings: Fluo4 calcium fluorescence, at 10 µM; hits give high values
# [2] = test system: transient receptor potential cation channel C4 beta (TRPC4), mouse; assay: TRPC4 cation channel opening, second retest – cell-based, second round, Fluo4, HEK293 TRPC4beta/mu-opioid, 1 µM, confirmation (AID 2461); settings: Fluo4 calcium fluorescence, at 1 µM; hits give high values
# [3] = test system: TRPC4 (transient receptor potential cation channel C4 beta), mouse; assay: potentiation of DAMGO EC20 TRPC4 response – cell-based, second round, Fluo-4, HEK293 TRPC4beta/mu-opioid, 1 µM, confirmation (AID 2554;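 active = primary screen hit whose fluorescence ratio, in both repeats, exceeds the weak agonist control mean by 3 SD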); settings: DAMGO EC20, Fluo-4 calcium flux, at 1 µM; hits give high values
# [4] = test system: TRPC4 beta (transient receptor potential cation channel C4), mouse; assay: potentiation of DAMGO EC20 TRPC4 response – cell-based, Fluo-4, HEK293 TRPC4beta/mu-opioid, confirmation (AID 2555;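 active = primary screen hit whose calcium fluorescence ratio, in both repeats, exceeds the weak agonist control mean by 3 SD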); settings: DAMGO EC20, Fluo-4 calcium flux, at 10 µM; hits give high values
# [5] = molecular target: Short transient receptor potential channel 4 (Mus musculus) (UniProt Q9QUQ5); assay: blockers of DAMGO-evoked TRPC4 calcium flux – cell-based, Fluo4, HEK293 TRPC4beta/mu-opioid, confirmation (AID 2636;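 active = calcium signal cut by more than 3 SD below the full-agonist control yet still positive, in both repeats and the earlier primary screen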); settings: at 10 µM; hits give high values
# Short transient receptor potential channel 4 (Mus musculus), sequence (Q9QUQ5 whole entry, looked up): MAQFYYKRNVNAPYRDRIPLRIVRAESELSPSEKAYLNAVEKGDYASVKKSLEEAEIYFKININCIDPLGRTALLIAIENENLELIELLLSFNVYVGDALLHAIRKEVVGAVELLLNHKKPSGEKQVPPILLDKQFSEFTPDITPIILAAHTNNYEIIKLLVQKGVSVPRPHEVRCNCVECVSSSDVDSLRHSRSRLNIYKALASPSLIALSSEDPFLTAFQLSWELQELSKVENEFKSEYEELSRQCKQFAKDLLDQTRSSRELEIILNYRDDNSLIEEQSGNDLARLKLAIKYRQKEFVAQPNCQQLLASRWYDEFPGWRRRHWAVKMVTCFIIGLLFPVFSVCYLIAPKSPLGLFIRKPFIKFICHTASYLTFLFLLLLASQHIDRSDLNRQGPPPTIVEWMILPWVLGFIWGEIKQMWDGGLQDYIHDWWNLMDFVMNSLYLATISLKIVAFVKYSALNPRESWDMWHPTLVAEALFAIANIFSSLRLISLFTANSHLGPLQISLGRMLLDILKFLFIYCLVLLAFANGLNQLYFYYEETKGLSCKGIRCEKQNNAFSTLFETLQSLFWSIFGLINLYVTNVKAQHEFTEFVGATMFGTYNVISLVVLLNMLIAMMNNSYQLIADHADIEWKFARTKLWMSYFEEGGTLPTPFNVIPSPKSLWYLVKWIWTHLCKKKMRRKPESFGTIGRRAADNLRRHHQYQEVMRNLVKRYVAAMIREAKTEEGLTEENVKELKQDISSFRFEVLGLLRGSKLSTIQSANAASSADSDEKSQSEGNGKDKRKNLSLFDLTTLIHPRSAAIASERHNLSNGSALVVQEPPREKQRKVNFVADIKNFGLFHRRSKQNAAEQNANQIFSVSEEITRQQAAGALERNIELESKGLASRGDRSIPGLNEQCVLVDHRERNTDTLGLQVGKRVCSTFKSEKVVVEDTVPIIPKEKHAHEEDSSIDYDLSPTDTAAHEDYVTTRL
# [6] = molecular target: Short transient receptor potential channel 4 (Mus musculus) (UniProt Q9QUQ5); assay: blockers of DAMGO-evoked TRPC4 calcium flux – cell-based, second round, Fluo4, HEK293 TRPC4beta/mu-opioid, 1 µM, confirmation (AID 2637;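 active = calcium signal ratio cut to more than 3 SD under the fully stimulated control mean yet still positive, in both repeats and the primary screen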); settings: at 1 µM; hits give high values
# [7] = molecular target: Short transient receptor potential channel 4 (Mus musculus) (UniProt Q9QUQ5); assay: calcium entry via TRPC4 opening agents – cell-based, HEK293 TRPC4/mu-opioid, Fluo-4 calcium, dose response (AID 434937;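 active = primary screen activator hit with a dose response curve and TRPC4 channel activation at any tested dose; inactive = no activation, no dose response, or not a primary hit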)
# [8] = molecular target: Short transient receptor potential channel 4 (Mus musculus) (UniProt Q9QUQ5); assay: potentiation of DAMGO-evoked TRPC4 calcium signal – cell-based, HEK293 TRPC4/mu-opioid, Fluo-4 calcium, EC20 DAMGO, dose response (AID 434941;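 active = earlier screen potentiator hit that boosts the TRPC4 ion channel at some dose, with a dose response; inactive = no potentiation, no dose response, or not a prior hit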;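 also: calcium entry triggered by an EC20 dose of DAMGO at the co-expressed mu-opioid receptor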)
# [9] = molecular target: Short transient receptor potential channel 4 (Mus musculus) (UniProt Q9QUQ5); assay: block of DAMGO-driven TRPC4 calcium entry – cell-based, HEK293 TRPC4/mu-opioid, Fluo-4 calcium, dose response (AID 434942;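 active = primary screen inhibitor hit that blocks the TRPC4 channel at some tested dose, yielding a dose curve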)
# [10] = molecular target: Short transient receptor potential channel 6 (Mus musculus) (UniProt Q61143); assay: TRPC6 blockade by TRPC4 inhibitor hits – cell-based, HEK293, membrane potential dye, duplicate, selectivity assay for TRPC4 inhibitor project, confirmation (AID 434948;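 active = active in primary screen and both duplicates, each dropping signal beyond three positive-control SD with fluorescence still positive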); settings: HEK293 TRPC6, membrane potential dye fluorescence, at 10 µM, stimulated with maximal-effect acetylcholine; hits give high values
# Short transient receptor potential channel 6 (Mus musculus), sequence (Q61143 whole entry, looked up): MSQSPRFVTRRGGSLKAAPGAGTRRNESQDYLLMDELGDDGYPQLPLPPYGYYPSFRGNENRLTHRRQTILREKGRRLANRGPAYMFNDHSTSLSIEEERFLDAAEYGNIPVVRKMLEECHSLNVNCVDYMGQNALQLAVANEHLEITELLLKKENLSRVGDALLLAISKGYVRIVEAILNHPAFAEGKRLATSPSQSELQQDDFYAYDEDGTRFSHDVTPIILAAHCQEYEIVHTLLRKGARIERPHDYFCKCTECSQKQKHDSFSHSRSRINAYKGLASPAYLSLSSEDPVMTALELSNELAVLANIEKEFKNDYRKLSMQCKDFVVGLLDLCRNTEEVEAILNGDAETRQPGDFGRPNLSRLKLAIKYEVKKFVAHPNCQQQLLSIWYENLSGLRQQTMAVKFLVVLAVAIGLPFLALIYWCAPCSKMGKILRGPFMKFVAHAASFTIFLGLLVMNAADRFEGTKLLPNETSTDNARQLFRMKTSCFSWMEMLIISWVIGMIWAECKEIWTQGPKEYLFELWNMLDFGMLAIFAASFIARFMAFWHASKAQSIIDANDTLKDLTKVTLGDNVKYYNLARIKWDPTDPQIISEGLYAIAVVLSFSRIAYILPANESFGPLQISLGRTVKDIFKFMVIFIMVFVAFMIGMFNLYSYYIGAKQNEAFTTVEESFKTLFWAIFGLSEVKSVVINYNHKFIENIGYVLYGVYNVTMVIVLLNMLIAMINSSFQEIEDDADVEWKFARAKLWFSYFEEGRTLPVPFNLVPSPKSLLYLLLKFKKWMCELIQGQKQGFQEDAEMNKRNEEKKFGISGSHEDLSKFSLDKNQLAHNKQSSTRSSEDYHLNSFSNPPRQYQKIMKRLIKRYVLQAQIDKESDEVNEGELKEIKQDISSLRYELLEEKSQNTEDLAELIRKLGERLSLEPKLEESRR
# [11] = molecular target: Short transient receptor potential channel 6 (Mus musculus) (UniProt Q61143); assay: TRPC6 opening by TRPC4 activator hits – cell-based, HEK293, membrane potential dye, duplicate, selectivity assay for TRPC4 activator project, confirmation (AID 434950;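 active = membrane potential signal rise above negative control mean plus 3 SD in both duplicates, also active in the earlier TRPC4 screen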); settings: HEK293 TRPC6, membrane potential fluorescence, at 10 µM; activation: hits give high values; outcome: activation
# [12] = molecular target: Short transient receptor potential channel 6 (Mus musculus) (UniProt Q61143); assay: positive modulators of mouse TRPC6 channel – HEK293 cells, membrane potential dye, duplicate, selectivity assay for TRPC4 potentiator project, confirmation (AID 434952;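 active = compound raising the membrane signal above positive-control mean plus 3 SD in both repeats, and a primary screen hit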); settings: HEK293 TRPC6, membrane potential dye fluorescence, at 10 µM, maximal acetylcholine added after compound; hits give high values
# [13] = molecular target: Short transient receptor potential channel 4 (Mus musculus) (UniProt Q9QUQ5); assay: calcium flux activators in TRPC4/5HT1a cells, counter-screen for TRPC4 activator project, cell-based, second counter screen, HEK293 TRPC4/5HT1a, Fluo-4 (AID 434977;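 active = calcium signal rise above buffer-control mean plus 5 SD in both duplicates, and also a hit in the primary screen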); settings: Fluo-4 calcium flux, at 10 µM; hits give high values
# [14] = serotonin-gated TRPC4 signal block – cell-based, second counter screen, HEK293 TRPC4/5HT1a, Fluo-4, counter-screen for TRPC4 inhibitor project, confirmation (AID 434978;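 active = primary screen active whose calcium signal fell more than 3 SD beyond the full-serotonin control mean in both duplicate plates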;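 as to outcome: serotonin given first at submaximal then at maximal dose after compound preincubation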); settings: Fluo-4 calcium flux, at 10 µM, serotonin added to trigger calcium flux; hits give high values
# [15] = test system: TRPC4 (mouse), co-expressed with 5HT1a in HEK293; assay: enhancement of serotonin-evoked TRPC4 response – cell-based, second counter screen, HEK293 TRPC4/5HT1a, Fluo-4, counter-screen for TRPC4 potentiator project, confirmation (AID 434979;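 active = signal rise over 3 SD above mean of control wells given weak agonist, in both repeats and first screen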); settings: Fluo-4 calcium flux, at 10 µM, serotonin added at its EC20 dose; hits give high values
# [16] = nonspecific calcium rise without TRPC4 – cell-based, HEK293 mu-opioid receptor line, counter-screen for TRPC4 activator project, confirmation (AID 449723;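 active = hit in primary screen, with calcium signal over 5 SD above buffer well mean in both duplicates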;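 also: counter screen cells carry the mu-opioid receptor alone and lack TRPC4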); settings: HEK293 mu-opioid cells, Fluo-4 calcium fluorescence, at 10 µM; hits give high values
# [17] = nonspecific potentiation of DAMGO calcium response – cell-based, HEK293 mu-opioid receptor line, counter-screen for TRPC4 allosteric potentiator project, confirmation (AID 449724;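 active = calcium signal rise more than 3 SD above the low-dose agonist control mean, in both duplicate plates and the primary screen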); settings: HEK293 mu-opioid receptor cells, Fluo-4 calcium flux, at 10 µM, compound added before EC20 DAMGO stimulus; hits give high values
structure (smiles),measurement,setting,value
Cc1ccc(Oc2ccccc2NC(=O)CSCC(=O)Nc2cc(C)on2)cc1,outcome,[1],inactive
same,outcome,[2],inactive
same,outcome,[3],inactive
same,outcome,[4],inactive
same,inhibition,[5],62% (active)
same,outcome,[6],inactive
same,outcome,[7],inactive
same,outcome,[8],inactive
same,outcome,[9],inactive
same,outcome,[10],inactive
same,outcome,[11],inactive
same,outcome,[12],inactive
same,outcome,[13],inactive
same,inhibition,[14],35.3% (active)
same,outcome,[15],inactive
same,outcome,[16],inactive
same,outcome,[17],inactive
CC(C)c1ccc2c(c1)C1Cc3ccccc3C1N2 (stereo not given),outcome,[1],inactive
same,outcome,[2],inactive
same,outcome,[3],inactive
same,outcome,[4],inactive
same,outcome,[5],inactive
same,outcome,[6],inactive
same,outcome,[7],inactive
same,outcome,[8],inactive
same,outcome,[9],inactive
same,outcome,[10],inactive
same,outcome,[11],inactive
same,outcome,[12],inactive
same,outcome,[13],inactive
same,outcome,[14],inactive
same,outcome,[15],inactive
same,outcome,[16],inactive
same,outcome,[17],inactive
Cn1c(CN2CCN(c3ccccc3NS(C)(=O)=O)CC2)nc2ccccc21,outcome,[1],inactive
same,outcome,[2],inactive
same,outcome,[3],inactive
same,outcome,[4],inactive
same,outcome,[5],inactive
same,outcome,[6],inactive
same,outcome,[7],inactive
same,outcome,[8],inactive
same,outcome,[9],inactive
same,outcome,[10],inactive
same,outcome,[11],inactive
same,outcome,[12],inactive
same,outcome,[13],inactive
same,outcome,[14],inactive
same,outcome,[15],inactive
same,outcome,[16],inactive
same,outcome,[17],inactive
c1ccc(Nc2nc(N3CCCCC3)nc(N3CCNCC3)n2)cc1,outcome,[1],inactive
same,outcome,[2],inactive
same,outcome,[3],inactive
same,outcome,[4],inactive
same,outcome,[5],inactive
same,outcome,[6],inactive
same,outcome,[7],inactive
same,outcome,[8],inactive
same,outcome,[9],inactive
same,outcome,[10],inactive
same,outcome,[11],inactive
same,outcome,[12],inactive
same,outcome,[13],inactive
same,outcome,[14],inactive
same,potentiation,[15],44.6% (active)
same,outcome,[16],inactive
same,outcome,[17],inactive
CCN1CCN(Cc2nc3c(c(=O)[nH]c(=O)n3C)n2Cc2ccccc2Cl)CC1,outcome,[1],inactive
same,outcome,[2],inactive
same,outcome,[3],inactive
same,potentiation,[4],12% (active)
same,outcome,[5],inactive
same,outcome,[6],inactive
same,outcome,[7],inactive
same,outcome,[8],inactive
same,outcome,[9],inactive
same,outcome,[10],inactive
same,outcome,[11],inactive
same,outcome,[12],inactive
same,outcome,[13],inactive
same,outcome,[14],inactive
same,potentiation,[15],19% (active)
same,outcome,[16],inactive
same,outcome,[17],inactive
O=[N+]([O-])c1cc([N+](=O)[O-])c2oc(-c3ccccc3)c(Br)c2c1O,outcome,[1],inactive
same,outcome,[2],inactive
same,outcome,[3],inactive
same,outcome,[4],inactive
same,outcome,[5],inactive
same,outcome,[6],inactive
same,outcome,[7],inactive
same,outcome,[8],inactive
same,outcome,[9],inactive
same,outcome,[10],inactive
same,outcome,[11],inactive
same,outcome,[12],inactive
same,outcome,[13],inactive
same,outcome,[14],inactive
same,outcome,[15],inactive
same,outcome,[16],inactive
same,outcome,[17],inactive
Oc1c(Br)cc(C2N=C(c3ccccc3Cl)NO2)cc1Br (stereo not given),outcome,[1],inactive
same,outcome,[2],inactive
same,outcome,[3],inactive
same,outcome,[4],inactive
same,outcome,[5],inactive
same,outcome,[6],inactive
same,outcome,[7],inactive
same,outcome,[8],inactive
same,outcome,[9],inactive
same,outcome,[10],inactive
same,outcome,[11],inactive
same,outcome,[12],inactive
same,outcome,[13],inactive
same,outcome,[14],inactive
same,outcome,[15],inactive
same,outcome,[16],inactive
same,outcome,[17],inactive
CCOc1ccc(NS(=O)(=O)c2ccc(NC(=S)NC(=O)CC(C)C)cc2)cc1,outcome,[1],inactive
same,outcome,[2],inactive
same,outcome,[3],inactive
same,potentiation,[4],15% (active)
same,outcome,[5],inactive
same,outcome,[6],inactive
same,outcome,[7],inactive
same,outcome,[8],inactive
same,outcome,[9],inactive
same,outcome,[10],inactive
same,outcome,[11],inactive
same,outcome,[12],inactive
same,outcome,[13],inactive
same,outcome,[14],inactive
same,potentiation,[15],6.51% (active)
same,outcome,[16],inactive
same,outcome,[17],inactive
CCSc1nnc([C@H](Cc2c[nH]c3ccccc23)NC(=O)OC(C)(C)C)o1,outcome,[1],inactive
same,outcome,[2],inactive
same,outcome,[3],inactive
same,outcome,[4],inactive
same,outcome,[5],inactive
same,outcome,[6],inactive
same,outcome,[7],inactive
same,outcome,[8],inactive
same,outcome,[9],inactive
same,outcome,[10],inactive
same,outcome,[11],inactive
same,outcome,[12],inactive
same,outcome,[13],inactive
same,outcome,[14],inactive
same,potentiation,[15],13.1% (active)
same,outcome,[16],inactive
same,outcome,[17],inactive
COc1ccc(-c2cc(C3CCN(c4cc(Cl)nc(N)n4)CC3)[nH]n2)cc1,outcome,[1],inactive
same,outcome,[2],inactive
same,outcome,[3],inactive
same,potentiation,[4],20% (active)
same,outcome,[5],inactive
same,outcome,[6],inactive
same,outcome,[7],inactive
same,outcome,[8],inactive
same,outcome,[9],inactive
same,outcome,[10],inactive
same,outcome,[11],inactive
same,outcome,[12],inactive
same,outcome,[13],inactive
same,outcome,[14],inactive
same,potentiation,[15],80.5% (active)
same,outcome,[16],inactive
same,outcome,[17],inactive
Cc1ccc(Nc2c(N)c(=O)oc3ccccc23)cc1,outcome,[1],inactive
same,outcome,[2],inactive
same,outcome,[3],inactive
same,outcome,[4],inactive
same,outcome,[5],inactive
same,outcome,[6],inactive
same,outcome,[7],inactive
same,outcome,[8],inactive
same,outcome,[9],inactive
same,outcome,[10],inactive
same,outcome,[11],inactive
same,outcome,[12],inactive
same,outcome,[13],inactive
same,outcome,[14],inactive
same,potentiation,[15],33% (active)
same,outcome,[16],inactive
same,outcome,[17],inactive
C/C(=N/OCO/N=C(/C)c1ccc(F)cc1)c1ccc(F)cc1,outcome,[1],inactive
same,outcome,[2],inactive
same,outcome,[3],inactive
same,outcome,[4],inactive
same,outcome,[5],inactive
same,outcome,[6],inactive
same,outcome,[7],inactive
same,outcome,[8],inactive
same,outcome,[9],inactive
same,outcome,[10],inactive
same,outcome,[11],inactive
same,outcome,[12],inactive
same,outcome,[13],inactive
same,outcome,[14],inactive
same,outcome,[15],inactive
same,outcome,[16],inactive
same,outcome,[17],inactive
CCCCN1CCc2c1nc1ccc(Br)cc1c2N,outcome,[1],inactive
same,outcome,[2],inactive
same,outcome,[3],inactive
same,outcome,[4],inactive
same,outcome,[5],inactive
same,outcome,[6],inactive
same,outcome,[7],inactive
same,outcome,[8],inactive
same,outcome,[9],inactive
same,outcome,[10],inactive
same,outcome,[11],inactive
same,outcome,[12],inactive
same,outcome,[13],inactive
same,outcome,[14],inactive
same,outcome,[15],inactive
same,outcome,[16],inactive
same,outcome,[17],inactive
COC(=O)c1ccc(/C=N/N2CCN(Cc3ccc(C)cc3C)CC2)cc1,outcome,[1],inactive
same,outcome,[2],inactive
same,potentiation,[3],6% (active)
same,potentiation,[4],22% (active)
same,outcome,[5],inactive
same,outcome,[6],inactive
same,outcome,[7],inactive
same,outcome,[8],inactive
same,outcome,[9],inactive
same,outcome,[10],inactive
same,outcome,[11],inactive
same,outcome,[12],inactive
same,outcome,[13],inactive
same,outcome,[14],inactive
same,potentiation,[15],28.6% (active)
same,outcome,[16],inactive
same,outcome,[17],inactive
CN(C)CCCNC(=O)/C=C/c1ccc(OCc2c(F)cccc2Cl)cc1,outcome,[1],inactive
same,outcome,[2],inactive
same,outcome,[3],inactive
same,outcome,[4],inactive
same,outcome,[5],inactive
same,outcome,[6],inactive
same,outcome,[7],inactive
same,outcome,[8],inactive
same,outcome,[9],inactive
same,outcome,[10],inactive
same,outcome,[11],inactive
same,outcome,[12],inactive
same,outcome,[13],inactive
same,outcome,[14],inactive
same,potentiation,[15],16.2% (active)
same,outcome,[16],inactive
same,outcome,[17],inactive
